Results filed as inconclusive are left out. Unmarked numbers belong to inactive results. The source made the active and inactive calls. The call rests on the fitted dose curve; in most records, active means well fitted inhibition curve with a large enough effect; inconclusive means small, poorly fitted or top-dose-only effect; inactive means flat fitted curve, though single readings scatter.
What follows are compounds tested on KB-3-1 (assay: Cytotoxic Profiling of Annotated Libraries Using Quantitative High-Throughput Screening (AID 1296008; further: nearly all actives have a fitted effect of over 60% in size)). Conditions: Five cell lines viability, CellTiter-Glo ATP luminescence, 48-72 h; max response: stronger effect = lower value.
How it was run: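 Cells exposed to compounds for 48 or 72 hr at 37 degrees Celsius. Viability read as ATP-coupled luminescence with CellTiter-Glo after 10 min at room temperature.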
`CC(=O)OCC(=O)O[C@@H]1[C@H]2[C@@H](OC(=O)c3ccccc3)[C@@H](C)C[C@]2(O)[C@H](OC(C)=O)C2(C)[C@H]3CC(C)(C)C(=O)[C@@H]3CC1(OC(C)=O)[C@@H]2OC(C)=O` (some centres undefined) showed a max response of 9.67%. Compound `CC1(O)CCC2C(C(=O)O)=COC(OC3OC(CO)C(O)C(O)C3OC(=O)/C=C/c3ccc(O)cc3)C21` (centres undefined) has a max response of 8.2%. For `CC(=O)NC(CCC(=O)O)C(=O)NCCc1ccc(O)cc1` (centres undefined), the outcome was “inactive”. For `COC(=O)C1C(c2ccc(O)cc2)C(C(=O)OC)C1c1ccc(O)cc1` (centres undefined), the outcome was “inactive”. Work on `C=C(C)C(=O)O[C@H]1C[C@@](C)(OC(C)=O)[C@@]2(O)CC[C@@](C)(O)[C@H](OC(C)=O)[C@@]23OC(=O)C(COC)=C13` yielded a max response of 6.06%. With `CC1(C)CC(=O)N(CCCCN2CCN(c3ncccn3)CC2)C(=O)C1` the max response was 4.21%. With `COc1ccc2c(c1)OC[C@]1(O)c3cc4c(cc3O[C@H]21)OCO4` the outcome was “inactive”. In the case of `CC(CCC1(O)OC2CC3C4CCC5CC(O[C@@H]6O[C@H](CO)[C@@H](O)[C@H](O)[C@H]6O[C@@H]6OC[C@@H](O)[C@H](O)[C@H]6O)C(O)CC5(C)C4CCC3(C)C2C1C)CO[C@@H]1O[C@H](CO)[C@@H](O)[C@H](O)[C@H]1O` (some centres undefined), the outcome is reported as “inactive”. With `COc1cc(CCc2ccccc2)c(C(=O)O)c2c1CC(C(C)(C)O)O2` (centres undefined) the outcome was “inactive”. `CCCC1=CC2=C(CO1)C(=O)C(C)(OC(=O)c1c(C)cc(OC)cc1O)C(O)C2` (centres undefined) showed a max response of 0.111%. `C[C@@H]1O[C@@H](O[C@@H]2[C@@H](O)[C@H](O[C@@H]3[C@@H](O)[C@@H](O)[C@H](O[C@H]4[C@H](OC(=O)[C@]56CCC(C)(C)C[C@H]5C5=CCC7[C@@]8(C)C[C@H](O)[C@H](O[C@@H]9O[C@@H](C)[C@H](O)[C@@H](O)[C@H]9O)[C@@](C)(CO)C8CC[C@@]7(C)[C@]5(C)C[C@H]6O)O[C@H](C)[C@H](O)[C@@H]4O)O[C@H]3C)OC[C@H]2O)[C@H](O)[C@H](O)[C@H]1O` (some centres undefined) was tested, and the outcome was “inactive”. Work on `CCS(=O)(=O)N1CCC([C@@H](C)n2c(C)c(C(=O)NCc3c(OC)cc(C)[nH]c3=O)c3ccccc32)CC1` yielded a max response of 9.76%. `C/C=C1\[C@H](O[C@@H]2O[C@H](CO)[C@@H](O)[C@H](O)[C@H]2O)OC=C(C(=O)OC)[C@H]1CC(=O)OC` showed a max response of 5.8%. With `O=C(O[C@H]1[C@@H]2C[C@@H]3OC[C@@](O)([C@H]2[C@H](O[C@@H]2O[C@H](CO)[C@@H](O)[C@H](O)[C@H]2O)O3)[C@@H]1O)c1ccccc1` the outcome was “inactive”. For `CC1CCC2C(C)(C)C(O)CCC2(C)C12Cc1c(O)cc3c(c1O2)C(N)=NC3` (centres undefined), the outcome was “inactive”. `C=CC(C)(C)O[C@@H]1O[C@H](CO[C@@H]2OC[C@](O)(CO)[C@H]2O)[C@@H](O)[C@H](O)[C@H]1O` was tested, and the outcome was “inactive”. With `CCCC(N[C@@H](C)C(=O)N1[C@H](C(=O)O)C[C@@H]2CCCC[C@@H]21)C(=O)OCC` (some centres undefined) the outcome was “inactive”. `O=C(O)c1ccc(CCCc2ccc(OCCc3ccc(F)cc3)cc2)o1` was tested, and the outcome was “inactive”. Work on `Cc1[nH]cnc1C1CCN(c2nc3cccc4c3n2CCC4=O)CC1` yielded a max response of 2.43%. Work on `C[C@@H]1O[C@@H](O[C@@H]2[C@@H](O)[C@H](O[C@@H]3[C@@H](O)[C@@H](O)[C@H](O[C@H]4[C@H](OC(=O)[C@]56CCC(C)(C)C[C@H]5C5=CCC7[C@@]8(C)C[C@H](O)[C@H](O[C@@H]9O[C@H](C(=O)O)[C@@H](O)[C@H](O)[C@H]9O)[C@@](C)(CO)C8[C@H](O)C[C@@]7(C)[C@]5(C)CC6)OC[C@H](O)[C@@H]4O)O[C@H]3C)OC[C@H]2O)[C@H](O)[C@H](O)[C@H]1O` (some centres undefined) yielded a max response of 2.1%. `CC1(C)CC2C(O)C3=C(CC(C)(O)C2C1)C(=O)OC3O` (centres undefined) was tested, and the max response was 5.32%. For `CC(C)=CC/C=C(/C)[C@H]1CC[C@]2(C)[C@@H]1[C@H](O)CC1[C@@]3(C)CC[C@H](O)C(C)(C)[C@@H]3[C@@H](O[C@@H]3O[C@H](CO)[C@@H](O)[C@H](O)[C@H]3O[C@@H]3O[C@@H](C)[C@H](O)[C@@H](O)[C@H]3O)C[C@]12C` (some centres undefined), the max response was 7.96%. With `O=C(/C=C/c1ccc(O)cc1)OCC1=C[C@@H](O)[C@@H]2C=CO[C@@H](O[C@@H]3O[C@H](CO)[C@@H](O)[C@H](O)[C@H]3O)[C@H]12` the outcome was “inactive”. With `O=C(O[C@H]1[C@@H]2C=CO[C@@H](O[C@@H]3O[C@H](CO)[C@@H](O)[C@H](O)[C@H]3O)[C@@H]2[C@@]2(CO)O[C@@H]12)c1ccc(O)c(O)c1` the max response was 4.32%. `O=C(O)C[C@H]1CCC(=O)[C@@H]1C/C=C\CCOC1OC(CO)C(O)C(O)C1O` (some centres undefined) gave a max response of 1.25%. For `CC(=O)OC1C(O)C(C)=C(CCC(C)CC(=O)O)C2(C)CCCC(C)(C)C12` (centres undefined), the max response was 0.797%. In the case of `Cc1ncc([N+](=O)[O-])n1CC(O)CN1CCOCC1` (centres undefined), the outcome is reported as “inactive”. For `COc1cc2c(cc1O)C1(Cc3ccc4c(c3C1=O)OCO4)N(C)CC2` (centres undefined), the max response was 1.1%. Work on `COC(=O)[C@H](CC1C=NC=N1)NCC12CC3CC(CC(C3)C1)C2` (some centres undefined) yielded a max response of 1.43%. `CCOC(=O)c1ccc(N(C)c2csc(-c3ccccc3)n2)cc1` gave a max response of 0.515%. In the case of `C/C1=C\C[C@H](O[C@@H]2O[C@H](CO)[C@@H](O)[C@H](O)[C@H]2O)/C(C)=C/[C@H]2OC(=O)[C@H](C)[C@@H]2CC1`, the max response is reported as 8.78%. `COc1ccc(C(=O)O[C@H]2CC(C)=CC[C@@]3(C)[C@@H](OC(C)=O)C[C@@](O)(C(C)C)[C@H]23)cc1` gave a max response of 7.38%. In the case of `CC/C=C\C[C@H]1C(=O)C=C[C@@H]1CCCCCCCC(=O)O`, the max response is reported as -3.68%. `CC1CC(=O)C2=C(O1)OC1(C)CCC3C(C)(C)C=CC(=O)C3(C)C1C2` (centres undefined) was tested, and the outcome was “inactive”. `CC1(CO)CC2C(O)C(=O)C3(CO)CC3(C)C2C1` (centres undefined) showed a max response of 2.2%. `CCn1nnnc1NCc1ccc(C(C)C)cc1` was tested, and the max response was 2.69%. In the case of `CCNC(=O)CCC/C=C\C[C@@H]1[C@@H](/C=C/C(O)CCc2ccccc2)[C@@H](O)C[C@@H]1O` (some centres undefined), the max response is reported as 9.15%. In the case of `CN[C@@H]1[C@@H](O)[C@@H](O[C@@H]2[C@@H](O)[C@H](O[C@H]3O[C@H](CN)[C@@H](O)[C@H](O)[C@H]3O)[C@@H](N)C[C@H]2NC(=O)[C@@H](O)CN)OC[C@]1(C)O`, the max response is reported as -2.9%. In the case of `CC1(C)OC(=O)C(OCC2CC2)=C1c1ccc(S(C)(=O)=O)cc1`, the outcome is reported as “inactive”.

From PubChem BioAssay (NCATS)
On the % scale 0 is the no-effect control and ±100 the full control effect.
